# Results taken from PubChem BioAssay AID1259421 (Broad Institute, 2018).
# Values joined by “and” are separate entries in the source; they are usually repeats but may differ in a detail not shown here. Identical values can stand only once. Hit rate of the full screen: of about 6,400 compounds, about 610 (9.5%) were called active. Only a selection was taken, and actives are over-represented in it overall. Values without a mark were called inactive. Cut-off read from the data, not from the text of the source: active = activity change below about -70%; inconclusive = no clear call, values can overlap the other calls; inactive = above that. *1 amine or outer side, *2 acyl side, *3 side chain or, on linkers, in order; H or OH if unused. Where a SMILES comes first, the peptide text is derived from it. Bridges are numbered along the chain shown (N, C = ends). [ ]: non-standard residue; d: D form. The star is where a group is joined. ξ: configuration not given here. pTerphenylCO(4''-OnC5H11) = CCCCCOc1ccc(-c2ccc(-c3ccc(C(=O)*)cc3)cc2)cc1; ξOrn(4,5-diOH) = O=C(C(CC(O)C(O)N[*:3])N[*:1])[*:2]; ξhTyr(βξ-OH,γξ-OH) = NC(C(=O)O)C(O)C(O)c1ccc(O)cc1; ξPro(3ξ-OH,4ξ-Me) = CC1CNC(C(=O)O)C1O; Hyp = O=C(O)[CH]1C[CH](O)CN1
# Assay: Toxoplasma gondii ME49Luc growth in HeLa cells, luciferase, no IFN-y, primary screen (AID 1259421)
# Conditions: T. gondii ME49Luc in HeLa, 72 h, active compounds read low, concentration not given here
row,Compound,"activity change, negative = inhibition"
1,NCCC(O)(P(=O)(O)O)P(=O)(O)O,-2.86%
2,Cc1nn(-c2ccccc2)c(C)c1/C=N/N1CCN(Cc2ccccc2)CC1,7.74% and 0.523%
3,Cn1c(COc2ccc(CC3SC(=O)NC3=O)cc2)nc2ccccc2c1=O (stereo not drawn),-40.6%
4,CC(=O)Oc1c(C)cc(OCC(O)CNC(C)C)c(C)c1C (stereo not drawn),-4.5%
5,COc1ccc(-c2coc3cc(O)ccc3c2=O)c(O)c1O,2.93%
6,Clc1ccc(COC(Cn2ccnc2)c2ccc(Cl)cc2Cl)c(Cl)c1 (stereo not drawn),-91.6% (active)
7,CO[C@@]12[C@H](COC(N)=O)C3=C(C(=O)C(C)=C(N)C3=O)N1C[C@@H]1N[C@@H]12,-10.9%
8,COc1cc(N)c(Cl)cc1C(=O)N[C@@H]1CCNCC1OC (stereo partly drawn),8%
9,C=CCn1c(=O)n(C2OC(CO)C(O)C2O)c2nc(N)[nH]c(=O)c21 (stereo not drawn),0.162%
10,Cc1oc(=O)oc1COC(=O)C1=C([C@H]2CCCO2)S[C@@H]2[C@@H]([C@@H](C)O)C(=O)N12,16.9%
11,"CCCCCOc1ccc(-c2ccc(-c3ccc(C(=O)NC4CC(O)C(O)NC(=O)C5C(O)C(C)CN5C(=O)C(C(C)O)NC(=O)C(C(O)C(O)c5ccc(O)cc5)NC(=O)C5CC(O)CN5C(=O)C(C(C)O)NC4=O)cc3)cc2)cc1 (stereo not drawn) ({pTerphenylCO(4''-OnC5H11)}-[ξOrn(4,5-diOH)]T[Hyp][ξhTyr(βξ-OH,γξ-OH)]T[ξPro(3ξ-OH,4ξ-Me)]; lactam 1-C; configuration not given here)",-6.09%
12,Cc1nccc2[nH]c(=O)ccc12,4.39%
13,C[C@@H]1CC2C3CCC4=CC(=O)C=C[C@]4(C)[C@@]3(F)[C@@H](O)C[C@]2(C)[C@H]1C(=O)CO (stereo partly drawn),-13.5% and -8.09%
14,CC[C@H](CO)Nc1nc(Nc2cccc(-c3ccccn3)c2)c2ncn(C(C)C)c2n1,-72.2% (active)
15,CCC(C)[C@H]1O[C@]2(C=C[C@@H]1C)C[C@@H]1C[C@@H](C/C=C(\C)[C@@H](OC3C[C@H](OC)C(O[C@H]4C[C@H](OC)[C@@H](NC(C)=O)[C@H](C)O4)[C@H](C)O3)[C@@H](C)/C=C/C=C3\CO[C@@H]4[C@H](O)C(C)=C[C@@H](C(=O)O1)[C@]34O)O2 (stereo partly drawn),-6.74%
16,COc1cc(OC)c(/C=C/S(=O)(=O)Cc2ccc(OC)c(NCC(=O)O)c2)c(OC)c1,-46.4%
17,O=C(O)CCNC(=O)c1ccc(N=Nc2ccc(O)c(C(=O)O)c2)cc1,22.4%
18,CC(/C=C/C(=O)NO)=C\[C@@H](C)C(=O)c1ccc(N(C)C)cc1,-69.6%
